Data taken from PubChem BioAssay (Tox21).
Values joined by “and” are separate entries in the source; they are usually repeats but may differ in a detail not shown here. Equal entries are not always repeated. Results filed as inconclusive are left out. Active and inactive are the calls of the source. Unless noted, calls follow the shape of the dose curve; as a rule, active = well fitted curve in the direction sought with a large enough effect in the repeat runs; inconclusive = weak or mixed curves; inactive = no such curve, though single readings can be large; an effect the other way counts as inactive or inconclusive.

Assays:
[1] = target: Peroxisome proliferator-activated receptor delta (Homo sapiens) (UniProt Q03181); assay: qHTS assay to identify small molecule agonists of the peroxisome proliferator-activated receptor delta (PPARd) signaling pathway (AID 743212; calls by dose curve; also: % is scaled to controls: 0 for no effect and ±100 for the full control effect)
How it was run: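 A PPARd-bla HEK293H line with beta-lactamase under an Upstream Activator Sequence is treated with compounds at 37 C. Substrate loading for 2 h at room temperature precedes the fluorescence measurement.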

[2] = qHTS assay to identify small molecule antagonists of the peroxisome proliferator-activated receptor delta (PPARd) signaling pathway - cell viability counter screen (AID 743213); also: nearly all actives have a fitted effect of over 50% in size; also: potency is read from the fitted curve at half-maximal effect
How it was run: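 In this counter screen, HEK293H cells carrying a UAS-beta-lactamase reporter are co-treated with test compounds and 300 nM L165041 (final) for 17 h at 37 C; cell viability is quantified by CellTiter-Glo luminescence.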

[3] = target: Peroxisome proliferator-activated receptor delta (Homo sapiens) (UniProt Q03181); assay: qHTS assay to identify small molecule antagonists of the peroxisome proliferator-activated receptor delta (PPARd) signaling pathway (AID 743215; active = well fitted inhibition curve with a large enough effect in the signal ratio in the repeat runs, not every such curve was filed as active; the % refers to the signal ratio;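 also: cells stimulated with agonist L165041 at 300 nM final during compound exposure; series mostly up to about 62 µM; % is scaled to controls: 0 for no effect and ±100 for the full control effect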)
How it was run: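 Inhibition of L165041-driven (300 nM final) PPARd signaling is scored in HEK293H UAS-bla cells. Exposure lasts 17 h at 37 C; beta-lactamase activity is then read by FRET substrate fluorescence after 2 h at room temperature.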

[4] = qHTS assay to identify small molecule agonists of the farnesoid-X-receptor (FXR) signaling pathway - cell viability counter screen (AID 743218); also: nearly all actives have a fitted effect of over 45% in size; also: potency is read from the fitted curve at half-maximal effect
How it was run: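 Cytotoxicity counter-screen run in parallel, same wells: FXR-UAS-bla HEK 293T cells dosed 16 h at 37 C, viability read by CellTiter-Glo luminescence after 30 min at room temperature.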

[5] = qHTS assay to identify small molecule antagonists of the farnesoid-X-receptor (FXR) signaling pathway - cell viability counter screen (AID 743221; active = well fitted cell-killing curve with a large enough effect in the repeat runs, not every such curve was filed as active; also: nearly all actives have a fitted effect of over 50% in size; also: potency is read from the fitted curve at half-maximal effect)
How it was run: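 Cytotoxicity counter screen run in the FXR-bla reporter wells: HEK 293T cells exposed to compound with 50 uM (final) chenodeoxycholic acid for 16 h, 37 C, then viability measured by CellTiter-Glo luminescence after 30 min, room temperature.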

[6] = target: Vitamin D3 receptor (Homo sapiens) (UniProt P11473); assay: qHTS assay to identify small molecule agonists of the vitamin D receptor (VDR) signaling pathway (AID 743222; calls by dose curve; also: % is scaled to controls: 0 for no effect and ±100 for the full control effect)
How it was run: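 Quantitative HTS agonist-mode screen: compounds in DMSO were pin-transferred onto VDR-bla cells and incubated 16 h at 37C, 5% CO2. Reporter activity was detected with LiveBLAzer B/G FRET substrate after 2 h at room temperature.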

[7] = target: Vitamin D3 receptor (Homo sapiens) (UniProt P11473); assay: qHTS assay to identify small molecule antagonists of the vitamin D receptor (VDR) signaling pathway (AID 743223; active = well fitted inhibition curve with a large enough effect in the signal ratio in the repeat runs, not every such curve was filed as active; the % refers to the signal ratio; also: % is scaled to controls: 0 for no effect and ±100 for the full control effect)
How it was run: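 Antagonist mode: compound added to VDR-bla cells alongside agonist 1alpha,25-dihydroxyvitamin D3 (3 nM final), incubation 16 h at 37C. Read-out is LiveBLAzer FRET fluorescence, 2 h at room temperature.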

[8] = qHTS assay to identify small molecule agonists of the vitamin D receptor (VDR) signaling pathway - cell viability counter screen (AID 743224); also: nearly all actives have a fitted effect of over 50% in size; also: potency is read from the fitted curve at half-maximal effect
How it was run: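 Viability is measured in the same wells as the VDR-bla reporter assay: after 16 h compound treatment and 2 h substrate loading, CellTiter-Glo is added and luminescence read 30 min later.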

[9] = qHTS assay to identify small molecule antagonists of the vitamin D receptor (VDR) signaling pathway - cell viability counter screen (AID 743225); also: nearly all actives have a fitted effect of over 50% in size; also: potency is read from the fitted curve at half-maximal effect
How it was run: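 Cytotoxicity counter screen read by CellTiter-Glo luminescence (30 min, room temperature) in the same wells as the VDR-bla antagonist readout. HEK 293T VDR-UAS-bla cells had 16 h at 37C with compound and 3 nM (final) 1-alpha,25-dihydroxyvitamin D3, then 2 h with FRET substrate.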

[10] = qHTS assay to identify small molecule agonists of the NFkB signaling pathway (AID 1159509; active = well fitted curve in the direction sought with a large enough effect in the signal ratio in the repeat runs, not every such curve was filed as active; the % refers to the signal ratio)
How it was run: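 NFkB-bla ME-180 cells carry a beta-lactamase reporter under an NF-kB response element. They were plated overnight, then exposed to compounds for 5 h at 37 C. Read-out is LiveBLAzer FRET after 1.5 hr at room temperature (405 nm excitation; 460/530 nm emission).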

[11] = qHTS assay to identify small molecule agonists of the endoplasmic reticulum stress response signaling pathway (AID 1159516; active = well fitted activation curve with a large enough effect in the signal ratio in the repeat runs, not every such curve was filed as active; the % refers to the signal ratio; also: % is scaled to controls: 0 for no effect and ±100 for the full control effect)
How it was run: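 Tox21 10K library screened in quantitative HTS format on ESRE-bla HeLa cells, a beta-lactamase reporter under ER stress response element control; 5 hr treatment, FRET read.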

[12] = qHTS assay to identify small molecule agonists of the endoplasmic reticulum stress response signaling pathway - cell viability counter screen (AID 1159517; calls by dose curve)
How it was run: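 CellTiter-Glo was added to wells already read for beta-lactamase FRET, and luminescence was recorded 30 min later. Cells: ESRE-bla HeLa, 1,500 per well, compound exposure 5 hr at 37 C.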

[13] = qHTS assay to identify small molecule antagonists of the retinoid-related orphan receptor gamma (ROR-gamma) signaling pathway - cell viability counter screen (AID 1159520)
How it was run: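 Tet-on ROR gamma CHO cells (1,000/well) were plated 4 hr, given compounds in DMSO for 2 hr at 37 C, then induced with 1 uM final doxycycline for 16 hr. Viability was read as ATP by CellTiter-Glo luminescence after 30 min.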

[14] = target: Nuclear receptor ROR-gamma (Homo sapiens) (UniProt P51449); assay: qHTS assay to identify small molecule antagonists of the retinoid-related orphan receptor gamma (ROR-gamma) signaling pathway (AID 1159521; also: nearly all actives have a fitted effect of over 50% in size; also: potency is read from the fitted curve at half-maximal effect)
How it was run: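 Antagonist read-out: drop in luminescence (ONE-Glo) from an RORE-LUC reporter in CHO cells with doxycycline-inducible ROR-gamma; 2 hr compound pretreatment, 1 uM doxycycline, 16 hr incubation at 37 C.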

[15] = qHTS assay to identify small molecule agonists of the AP-1 signaling pathway (AID 1159526; calls by dose curve; also: % is scaled to controls: 0 for no effect and ±100 for the full control effect)
[16] = qHTS assay to identify small molecule agonists of the peroxisome proliferator-activated receptor delta (PPARd) signaling pathway - cell viability counter screen (AID 743211); also: nearly all actives have a fitted effect of over 55% in size; also: potency is read from the fitted curve at half-maximal effect
How it was run: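 Viability was measured as CellTiter-Glo luminescence (30 min, room temperature) in the same wells as the beta-lactamase readout. GeneBLAzer PPARd UAS-bla HEK293H cells received compound after 5 h plating and were incubated 17 h at 37 C.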

[17] = qHTS assay to identify small molecule agonists of the NFkB signaling pathway - cell viability counter screen (AID 1159515; calls by dose curve; also: series mostly up to about 61 µM; % is scaled to controls: 0 for no effect and ±100 for the full control effect; nearly all actives have a fitted effect of over 55% in size)
How it was run: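 Multiplexed viability readout: after the 5 hr compound exposure and 1.5 hr FRET substrate step, CellTiter-Glo reagent went into the same NFkB-bla ME-180 wells; ATP luminescence was measured after 30 min at room temperature.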

[18] = qHTS assay to identify small molecule agonists of the AP-1 signaling pathway - cell viability counter screen (AID 1159525; calls by dose curve; also: nearly all actives have a fitted effect of over 55% in size)
How it was run: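 ME-180 AP-1-bla, 2500 cells/well, Opti-MEM + 0.5% dialyzed FBS; overnight 37 °C; cpd 15-pt titration, 5 h 37 °C; CellTiter-Glo 30 min RT; luminescence read; normalised to TOAB and DMSO controls.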

[19] = target: Bile acid receptor (Homo sapiens) (UniProt Q96RI1); assay: qHTS assay to identify small molecule antagonists of the farnesoid-X-receptor (FXR) signaling pathway (AID 743217; active = well fitted inhibition curve with a large enough effect in the signal ratio in the repeat runs, not every such curve was filed as active; the % refers to the signal ratio; also: % is scaled to controls: 0 for no effect and ±100 for the full control effect)
How it was run: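 Antagonist mode against 50 uM (final) chenodeoxycholic acid stimulation in FXR-bla HEK 293T cells, 16 h at 37 °C. Inhibition detected as reduced beta-lactamase activity via LiveBLAzer B/G FRET fluorescence after 2 h at room temperature.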

[20] = target: Bile acid receptor (Homo sapiens) (UniProt Q96RI1); assay: qHTS assay to identify small molecule agonists of the farnesoid-X-receptor (FXR) signaling pathway (AID 743220; active = well fitted activation curve with a large enough effect in the signal ratio in the repeat runs, not every such curve was filed as active; the % refers to the signal ratio; also: % is scaled to controls: 0 for no effect and ±100 for the full control effect)
How it was run: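 Beta-lactamase reporter under UAS control in GeneBLAzer FXR HEK 293T cells (5000/well) measured with LiveBLAzer FRET substrate after 2 h at room temperature. Compound exposure lasted 16 h at 37C.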

Bile acid receptor (Homo sapiens), sequence (Q96RI1 whole entry, looked up): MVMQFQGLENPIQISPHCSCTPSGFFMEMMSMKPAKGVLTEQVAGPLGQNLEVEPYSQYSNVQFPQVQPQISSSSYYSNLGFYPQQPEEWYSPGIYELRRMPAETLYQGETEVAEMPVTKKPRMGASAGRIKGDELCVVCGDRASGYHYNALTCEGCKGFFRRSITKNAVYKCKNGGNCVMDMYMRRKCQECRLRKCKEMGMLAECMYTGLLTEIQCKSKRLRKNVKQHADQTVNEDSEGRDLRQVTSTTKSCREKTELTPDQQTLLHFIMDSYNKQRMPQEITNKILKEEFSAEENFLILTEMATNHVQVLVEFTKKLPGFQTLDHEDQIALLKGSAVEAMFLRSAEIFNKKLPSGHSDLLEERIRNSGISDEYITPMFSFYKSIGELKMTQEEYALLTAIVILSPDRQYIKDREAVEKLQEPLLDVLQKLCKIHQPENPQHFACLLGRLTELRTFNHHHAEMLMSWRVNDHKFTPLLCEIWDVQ
Peroxisome proliferator-activated receptor delta (Homo sapiens), sequence (Q03181 whole entry, looked up): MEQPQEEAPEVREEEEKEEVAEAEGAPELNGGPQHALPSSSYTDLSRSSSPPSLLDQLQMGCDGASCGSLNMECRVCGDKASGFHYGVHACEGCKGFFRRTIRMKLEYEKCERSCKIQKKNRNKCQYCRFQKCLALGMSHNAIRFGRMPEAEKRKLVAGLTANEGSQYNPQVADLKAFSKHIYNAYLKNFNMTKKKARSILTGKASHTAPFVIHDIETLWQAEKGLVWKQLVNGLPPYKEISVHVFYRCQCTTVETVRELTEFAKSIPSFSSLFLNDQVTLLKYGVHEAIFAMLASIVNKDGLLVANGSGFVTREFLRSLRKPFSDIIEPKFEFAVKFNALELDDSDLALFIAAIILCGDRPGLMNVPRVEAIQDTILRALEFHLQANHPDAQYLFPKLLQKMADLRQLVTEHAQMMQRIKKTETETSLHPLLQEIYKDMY
Vitamin D3 receptor (Homo sapiens), sequence (P11473 whole entry, looked up): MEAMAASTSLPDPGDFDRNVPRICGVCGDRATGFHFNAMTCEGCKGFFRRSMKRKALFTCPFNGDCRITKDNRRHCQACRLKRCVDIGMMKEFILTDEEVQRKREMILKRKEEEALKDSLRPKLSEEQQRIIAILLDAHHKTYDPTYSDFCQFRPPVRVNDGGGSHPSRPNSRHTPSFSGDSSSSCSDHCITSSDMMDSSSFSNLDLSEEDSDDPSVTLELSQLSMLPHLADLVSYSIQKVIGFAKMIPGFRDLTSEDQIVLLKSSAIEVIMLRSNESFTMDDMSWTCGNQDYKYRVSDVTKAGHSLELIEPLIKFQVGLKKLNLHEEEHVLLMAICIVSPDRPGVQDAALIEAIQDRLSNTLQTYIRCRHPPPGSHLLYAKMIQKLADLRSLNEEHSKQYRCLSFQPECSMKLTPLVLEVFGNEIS

CN1C(=O)N(C)C(O)C1O (stereo not drawn)
inactive: outcome [1] | Potency [2] | Potency [3] | Potency [4] | Potency [5] | outcome [6] | outcome [7] | Potency [8] | Potency [9] | outcome [10] | outcome [11] | outcome [12] | outcome [13] | Potency [14] | outcome [15]

CCOC(=O)CC(C)=O
inactive: Potency [16] | Potency [2] | Potency [4] | outcome [6] | Potency [8] | Potency [9] | outcome [17] | outcome [11] | outcome [12] | outcome [13] | Potency [18] | outcome [15]

Cc1sccc1Br
inactive: Potency [16] | Potency [2] | outcome [19] | Potency [4] | outcome [20] | Potency [5] | outcome [6] | outcome [7] | Potency [8] | Potency [9] | outcome [10] | outcome [11] | outcome [12] | outcome [13] | Potency [14] | Potency [18] | outcome [15]

CC/C=C\CCOC(C)=O
inactive: Potency [16] | outcome [1] | Potency [2] | Potency [3] | outcome [19] | Potency [4] | outcome [20] | Potency [5] | outcome [6] | outcome [7] | Potency [8] | Potency [9] | outcome [10] | outcome [11] | outcome [13] | Potency [14] | Potency [18] | outcome [15]

COc1ccc2c(c1)c(CC(=O)OCC(=O)O)c(C)n2C(=O)c1ccc(Cl)cc1
inactive: Potency [16] | Potency [2] | Potency [4] | outcome [6] | Potency [8] | Potency [9] | outcome [10] | outcome [11] | outcome [13] | Potency [14] | Potency [18] | outcome [15]

CN(C)CCCN1c2ccccc2CCc2ccc(Cl)cc21
inactive: outcome [6] | outcome [10] | outcome [11] | outcome [13] | Potency [18]
active: Potency [16] 38.9 µM and 29.8 µM | Potency [2] 21.9 µM and 13.3 µM | Potency [4] 24.5 µM | Potency [5] 49 µM | Potency [8] 43.6 µM | Potency [9] 38.9 µM | Potency [14] 19.3 µM

OCCOc1ccc(OCCO)cc1
inactive: Potency [16] | Potency [2] | outcome [19] | Potency [4] | outcome [6] | outcome [7] | Potency [8] | outcome [10] | outcome [11] | outcome [12] | outcome [13] | Potency [14] | outcome [15]

CCC(C)S (stereo not drawn)
inactive: activity change, negative = cytotoxicity [16] 2.23% [at 2.7 µM] | activation [1] -4.14% [at 2.7 µM] | viability change, negative = cytotoxic [2] 4.88% [at 2.83 µM] | ratio activity, negative = inhibition [3] 5.9% [at 2.83 µM] | activity change, negative = inhibition [19] 3.24% [at 2.69 µM] | viability change, negative = cytotoxic [4] 7.12% [at 2.7 µM] | activation [20] -0.872% [at 2.7 µM] | activity change, negative = cytotoxicity [5] 5.23% [at 2.69 µM] | activation [6] 12.2% [at 2.71 µM] | activity change, negative = inhibition [7] 0.31% [at 3.11 µM] | activity change, negative = cytotoxicity [8] 8.62% [at 2.7 µM] | viability change, negative = cytotoxic [9] 1.2% [at 3.11 µM] | activation [10] 0.0323% [at 3.11 µM] | activation [11] 2.07% [at 3.11 µM] | activity, negative = cytotoxicity [13] -0.272% [at 3.27 µM] | activity change, negative = inhibition [14] 4.64% [at 3.27 µM] | viability change, negative = cytotoxic [18] 5.51% [at 2.72 µM] | activation [15] -2.17% [at 2.72 µM]

CCC(C)C1CCCCC1=O (stereo not drawn)
inactive: Potency [16] | outcome [1] | Potency [2] | Potency [3] | Potency [4] | Potency [5] | outcome [6] | Potency [8] | Potency [9] | outcome [10] | outcome [11] | outcome [12] | outcome [13] | Potency [14] | Potency [18] | outcome [15]
